This is an account of results in PubChem BioAssay AID492952 (Southern Research Specialized Biocontainment Screening …, 2010).

The whole screen tested about 2,300 compounds, of which about 1,500 (65%) were called active. No rule for the calls is given here. So high a share suggests a set chosen from earlier hits. The list shows a part of the results. Results with a measured potency or affinity are listed apart.

The assay is described as follows: replicating M. tuberculosis growth inhibition, dose response, non-replicating M. tuberculosis project, H37Rv (AID 492952).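 Also: Mycobacterium tuberculosis grown in culture; growth inhibition read after a week of incubation.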 As to conditions: series mostly up to 50 µM.
On to `O=c1cc(-c2ccccc2Cl)oc2c([N+](=O)[O-])c(O)cc(O)c12`, for which the molecule was called inactive.
The same measure for `Cc1ccc(-c2nnc(Cc3ccc([N+](=O)[O-])cc3)o2)cc1`: “inactive”; for `CCC1CCC(c2nnc(-c3ccc([N+](=O)[O-])cc3)o2)CC1` (stereo not given): “inactive”.
With `COc1ccc(Cc2nnc(SCc3ccc([N+](=O)[O-])cc3)o2)cc1`, the outcome was inactive.
The same measure for `Cc1nc(Cl)nc(N(C)c2ccccc2)c1[N+](=O)[O-]`: “inactive”.
To `O=C1CCCCC1Sc1nnc(-c2ccc3c(c2)OCO3)o1` (stereo not given) belongs “inactive”.
The same measure for `C(=C\c1ccccc1)/CSc1nc2ncccc2[nH]1`: “inactive”.
On to `O=C(CCSc1ccccc1)N1CCCC1`, for which the outcome was inactive.
To `CCCC(O)(CCC)C(=O)NNc1ccc(C)cc1` belongs “inactive”.
Turning to `CCS(=O)(=O)c1ncc(Cl)c(C(=O)Nc2ccc(S(=O)(=O)N3CCC(C)CC3)cc2)n1`, the molecule was called inactive.
For `COc1ccc(CNC(=O)COC(=O)C2CC3C=CC2C3)cc1` (stereo not given), the result was inactive.
To `CCCCNC(=O)Cc1ccc(C)cc1` belongs “inactive”; to `CC(C)CSc1nnc2c3ccccc3n(C)c2n1`, “inactive”.
The same measure for `O=C(c1cc2ccccc2o1)c1nc2c(n1O)CCCCC2`: “inactive”; for `CCCOC(=O)c1ccc(NC(=O)Cc2cccs2)cc1`: “inactive”; for `CCCCOC(=O)c1ccc(NC(=O)C2CCCO2)cc1` (stereo not given): “inactive”.
The same measure for `O=C(Nc1ccccc1)c1ccc(Br)o1`: “inactive”; for `CCCOC(=O)c1ccc(NC(=O)C2C3C=CC(O3)C2C(=O)O)cc1` (stereo not given): “inactive”; for `CC1CCN(S(=O)(=O)c2cccc(C(=O)Oc3ccc([N+](=O)[O-])cc3)c2)CC1`: “inactive”.
For `C=CCN(CC=C)C(=O)Cc1ccc(F)cc1`, the molecule was called inactive.
To `O=C(CCNc1cccc(F)c1)c1cccc([N+](=O)[O-])c1` belongs “inactive”.
With `Nc1ccccc1C(=O)NNC1=C(C(=O)C(F)(F)F)CCC1`, the molecule was called inactive.
On to `COc1ccc(C)c2sc(NC(=O)CCS(=O)(=O)c3ccccc3)nc12`, for which the result was inactive.
For `O=C(NC1CCCC1)c1cc(-c2cccs2)on1`, the outcome was inactive.
To `Cc1ccc(-c2nnc(-c3cccs3)o2)cc1` belongs “inactive”.
To `CN1C(=O)CC(N2CCC(c3nc4ccccc4s3)CC2)C1=O` (stereo not given) belongs “inactive”; to `CSc1ccc(COC(=O)CCS(=O)(=O)c2ccc(C)cc2)cc1`, “inactive”.
To `COc1ccc(OCCOC(=O)CCS(=O)(=O)c2ccc(C)cc2)cc1` belongs “inactive”; to `O=C(CCS(=O)(=O)c1ccc(Cl)cc1)Oc1ccc2c(c1)OCO2`, “inactive”.
`O=C(COc1ccc(F)cc1)Nc1ccc2c(c1)OCCO2`: the call was inactive.
To `Cc1ccc(NC(=O)CC2SC3=NCCCN3C2=O)c(C)c1` (stereo not given) belongs “inactive”; to `CC(C)c1ccc(C2=C(O)c3ccccc3C(=O)C2=O)cc1`, “inactive”; to `CCOC(=O)Nc1ccc2c(c1)N(C(=O)CCN1CCOCC1)c1ccccc1S2=O` (stereo not given), “inactive”.
The same measure for `NCCCN1CCOCC1`: “inactive”; for `Cc1ccc(C(=O)CCC2CCCC2=O)cc1` (stereo not given): “inactive”.
`CC(CN1CCOCC1)OC(=O)c1ccc2c(c1)OCCO2` (stereo not given): the molecule was called inactive.
The same measure for `CC1CCCN(CCSc2ccc(Cl)cc2)C1` (stereo not given): “inactive”.
The same measure for `Clc1ccc(SCCCCN2CCNCC2)cc1`: “inactive”; for `CCOC(=O)C1CCN(CCCSc2ccc(Cl)cc2)CC1`: “inactive”.
The same measure for `O=Cc1ccc(-c2ccc(Cl)cc2Cl)[nH]1`: “inactive”; for `Fc1ccc(COc2ccc(-c3nnco3)cc2)cc1`: “inactive”; for `O=C(CCCSc1nc2ccccc2s1)NCc1ccco1`: “inactive”.
Regarding `COC(=O)CCSCc1cn2cc(Cl)ccc2n1`, the molecule was classed as inactive.
To `Cc1cc2n(n1)SC(Nc1ccccc1)N2` (stereo not given) belongs “inactive”.
To `CC(C)n1c(=S)[nH]c2ccccc2c1=O` belongs “inactive”; to `CC(C)(C)NCc1cc(Br)ccc1OC1CCCC1`, “inactive”; to `COc1ccc(-n2c3c(cc(C(=O)NNc4ccccc4)c2=O)C(=O)CC(C)(C)C3)cc1`, “inactive”.
To `Clc1ccccc1OCc1nnc(-c2ccccc2)o1` belongs “inactive”; to `c1ccc(Cc2nnc(-c3ccccc3)o2)cc1`, “inactive”; to `O=C1NC(=S)S/C1=C\c1ccc(SCc2ccco2)o1`, “inactive”.
Take `COc1ccc(OCCCC(=O)Nc2ccc(N3CCOCC3)cc2)cc1`: the molecule was called inactive.
The same measure for `CN(CC(=O)Nc1ccc(Cl)cc1)C1CCCCC1`: “inactive”; for `Cc1ccc(C(=O)C=CNNC(=O)c2ccccc2)cc1`: “inactive”; for `O=C(C1CCN(C2CC(=O)N(Cc3ccccc3)C2=O)CC1)N1CCCCCC1` (stereo not given): “inactive”.
The same measure for `CC(C)CN(Cc1c(O)ccc2ccccc12)CC(C)C`: “inactive”.
To `COc1ccc(C(=O)C=CNNC(=O)c2ccc(Cl)cc2)cc1` belongs “inactive”.
Regarding `CCOc1ccc(NC(=O)CCNC(=O)c2ccc(Br)cc2)cc1`, the result was inactive.
To `COc1ccccc1CCNC(=O)c1ccc(C)o1` belongs “inactive”; to `O=C(NCCSc1ccccc1)c1ccc(Br)cc1`, “inactive”; to `O=C(Oc1cccc2cccnc12)c1cccc(-n2cnnn2)c1`, “inactive”.
To `Cc1ccc(C2=N/C(=C\c3cccnc3)C(=O)O2)cc1` belongs “inactive”; to `Cc1cccc(C2=N/C(=C\c3cccnc3)C(=O)O2)c1`, “inactive”; to `CN(CCOCCOc1ccc(F)cc1)Cc1ccccc1`, “inactive”.
Regarding `CN(CCCCOc1ccc(F)cc1)Cc1ccccc1`, the result was inactive.
Regarding `O=C1CC(N2CCN(c3ccccc3)CC2)C(=O)N1CCc1ccccc1` (stereo not given), the molecule was classed as inactive.
To `CC(NC(=O)COc1ccccc1F)C1CC2CCC1C2` (stereo not given) belongs “inactive”; to `O=C(COc1ccccc1)NC1CCCCC1`, “inactive”.
The same measure for `O=C(NCCC1=CCCCC1)c1coc(=O)c(Br)c1`: “inactive”.
The same measure for `COc1cc(/C=N/Nc2cccc3cccnc23)cc(OC)c1O`: “inactive”; for `COc1ccc(OCC(=O)Nc2ccc(N3CCN(C(=O)c4ccco4)CC3)cc2)cc1`: “inactive”; for `COc1ccc(N2CCN(CC(=O)NC(=O)NC(C)(C)C)CC2)cc1`: “inactive”.
Regarding `CN(C)Cc1ccccc1Sc1ccc(Br)cc1`, the molecule was classed as inactive.
To `CC1CCCN(CCCOc2ccc([N+](=O)[O-])cc2)C1` (stereo not given) belongs “inactive”.
Take `O=C1c2ccccc2C(=O)N1CCOc1ccc(F)cc1`: the molecule was called inactive.
To `COc1ccc(N=Cc2nc(-c3ccccc3)oc2OC(C)=O)cc1` belongs “inactive”; to `COc1ccccc1N=Cc1nc(-c2ccccc2)oc1OC(C)=O`, “inactive”.
The same measure for `CC1(C)CC(=O)C2=C(C1)OC(N)=C([N+](=O)[O-])C2c1ccc(C#N)s1` (stereo not given): “inactive”; for `C/C(=N\NC(=O)COc1cccc(C)c1)c1ccc2ccccc2c1O`: “inactive”; for `Cc1ccc(N2C(=O)CC(Sc3nccc(C)n3)C2=O)cc1` (stereo not given): “inactive”.
`O=C(CCC1CCCC1)NCc1ccccn1`: the molecule was called inactive.
The same measure for `COc1cccc(CC2(CO)CCCN(Cc3sc(N4CCCC4)nc3Cl)C2)c1` (stereo not given): “inactive”; for `COc1cccc(C(=O)C2CCCN(CC3=Cc4cc(OC)ccc4OC3)C2)c1` (stereo not given): “inactive”; for `CCOC(=O)N1CCC(NC(=O)C2CCN(c3nc(-c4ccc(OC)cc4)no3)CC2)CC1`: “inactive”.
The same measure for `CN1C(=O)CC(Sc2ccccc2C(=O)O)C1=O` (stereo not given): “inactive”; for `CC(C)=CC1C(C(=O)Nc2ccc(Br)cn2)C1(C)C` (stereo not given): “inactive”; for `C/C(=C\C(=O)c1ccc(Br)cc1)NNC(=O)c1ccccc1`: “inactive”.
To `Cn1[nH]c(-c2ccccc2)c(/C=N/O)c1=O` belongs “inactive”; to `CCOc1ccc(NCC(=O)c2ccc(C)cc2)cc1`, “inactive”.
Regarding `CCOc1ccc(NC(=O)Cn2sc3nc(C)cc(C)c3c2=O)cc1`, the result was inactive.
The same measure for `COc1ccc(C(O)CNc2ccc(C)cc2)cc1` (stereo not given): “inactive”; for `O=C1CCC(=O)N1CNc1ccc(Oc2ccccc2)cc1`: “inactive”.
To `CCOC(=O)CCSc1n[nH]c(=S)s1` belongs “inactive”; to `CC(=O)N1CCN(C(=O)CC2OC(=O)c3ccccc32)CC1` (stereo not given), “inactive”.
The same measure for `CCn1ccc(C(=O)Nc2cccc(Cl)c2)n1`: “inactive”.
With `O=C(O)c1ccc(NCc2ccc(Br)cc2)cc1`, the outcome was inactive.
Turning to `O=C(COc1ccc(Br)cc1)N/N=C1/SCC(=O)N1Cc1ccco1`, the molecule was classed as inactive.
Regarding `O=C(COc1ccccc1)Nc1ccc(Cl)cn1`, the molecule was classed as inactive.
On to `COc1ccccc1C(=O)OCC(=O)Nc1ccc(Cl)cn1`, for which the molecule was classed as inactive.
The same measure for `O=C(COC(=O)CC1CCCC1)Nc1ccc(Cl)cn1`: “inactive”; for `COc1ccc(CC(=O)OCC(=O)Nc2ccc(Br)cc2)cc1`: “inactive”.
To `O=C(CCC1CCCC1)Nc1ccc(Br)cn1` belongs “inactive”; to `Cc1ccc(OCC(=O)Nc2ccc([N+](=O)[O-])cc2)cc1`, “inactive”.
The same measure for `O=C(OCC#CCSc1nnc(-c2ccncc2)o1)c1cccs1`: “inactive”; for `OC(C#CCN1CCOCC1)c1cccs1` (stereo not given): “inactive”.
In the case of `O=C(NCc1cccs1)c1ccc([N+](=O)[O-])cc1`, the outcome was inactive.
The same measure for `Nc1ccc(C(=O)N/N=C\C=C\c2ccc([N+](=O)[O-])cc2)cc1`: “inactive”; for `CCOC(=O)c1csc(NC(=O)COc2ccc(Cl)cc2Cl)n1`: “inactive”; for `O=C(N/N=C/c1cc(Br)ccc1O)c1ccccc1Cl`: “inactive”.
Consider `Cc1cc(Cl)ccc1N(CC(=O)NCc1ccccc1)S(C)(=O)=O`, for which the outcome was inactive.
To `COC(=O)COc1ccc(S(=O)(=O)NCc2ccc3c(c2)OCO3)cc1` belongs “inactive”; to `O=C1NC(Cc2c[nH]c3ccccc23)C(=O)N1CCOc1ccccc1` (stereo not given), “inactive”.
The same measure for `O=C(NCc1ccc(Cl)cc1)c1n[nH]c([N+](=O)[O-])c1Cl`: “inactive”; for `Fc1ccc(-c2nnc(CSc3nnc(-c4cccs4)o3)o2)cc1`: “inactive”; for `c1ccc(-c2nnc(SCc3cn4ccsc4n3)o2)cc1`: “inactive”.
To `CCn1cc(C(=O)NC(C)C23CC4CC(CC(C4)C2)C3)cn1` (stereo not given) belongs “inactive”.
`CCOC(=O)Nc1ccc2c(c1)N(C(=O)CCCl)c1ccccc1[S@]2=O`: the outcome was inactive.
To `CN(C)CCC(=O)N1c2ccccc2Sc2ccc(Cl)cc21` belongs “inactive”; to `Cc1ccc(C)c(NC(=O)COC(=O)c2cc3ccccc3oc2=O)c1`, “inactive”; to `O=Cc1coc2ccc3ccccc3c2c1=O`, “inactive”.
The same measure for `CCOc1ccccc1OC(=O)c1cc2ccccc2oc1=O`: “inactive”; for `CC1(c2nnc(Cc3ccccc3)o2)CC(c2ccccc2[N+](=O)[O-])=NO1` (stereo not given): “inactive”.
To `C/C(=N\O)c1cc(Cl)ccc1O` belongs “inactive”.
With `CC(C)=CCN1CCN(Cc2cn(C(C)C)c3ccccc23)CC1CCO` (stereo not given), the result was inactive.
To `O=[N+]([O-])c1ccc(N2CCCCCC2)c2nonc12` belongs “inactive”.
The same measure for `CCOc1ccc(-c2ccc(C=O)o2)c([N+](=O)[O-])c1`: “inactive”.
